Structures are written as SMILES. The source made the active and inactive calls. Unless noted, the rule behind the calls is not given here.

This is an account of results in PubChem BioAssay.

Assay [1] in a line: resazurin metabolic signal in HepG2 cells – cell-based, resazurin fluorescence, 24 h, PK04 Diversity Set, profiling panel (AID 1172). The conditions noted are these: HepG2 viability, higher = more signal. (The colour change of resazurin is a common sign of viable cells or microbes.)
Assay [2] can be described thus: budding yeast growth changes without added modifier – OD600, strain BY4716, 24 h, basal condition, primary screen (AID 1173). The conditions noted are these: S. cerevisiae BY4716 growth, OD600, 24 h; higher = more signal, called active from +8 up or from −8 down unless noted.
Assay [3] is described as follows: viability profiling in MM1S myeloma cells – cell-based, resazurin fluorescence, basal, 24 h, PK04 Diversity Set, profiling panel (AID 1174).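 Note: MM1S multiple myeloma cell line.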 The conditions noted are these: higher = more signal, called active from +8 up or from −8 down unless noted.
Assay [4] deals with Dihydroorotate dehydrogenase (quinone), mitochondrial (Plasmodium falciparum (isolate 3D7)) (UniProt Q08210). The assay is described as follows: inhibition of P. falciparum DHODH – biochemical, C-terminal His tag, absorbance 600 nm, primary screen (AID 1175).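 Note: recombinant parasite enzyme with a five histidine tag at its C terminus.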 The conditions noted are these: PfDHODH enzyme, DCIP absorbance 600 nm; higher = more signal, called active from +8 up or from −8 down unless noted.

Assay [5] in a line: inhibition of PAO1 biofilm formation – strain PAO1, LB-PBS medium, absorbance 600 nm, primary screen (AID 1176). The conditions noted are these: P. aeruginosa PAO1 growth/biofilm, A600, 12 h; higher = more signal.
Assay [6] can be described thus: growth modulation of vineyard yeast isolate – strain RM11-1a, OD600, basal, 24 h, primary screen (AID 1177).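 Note: cultures grown under basal conditions with no added stressor.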 The conditions noted are these: S. cerevisiae RM11-1a growth, OD600, 24 h; higher = more signal, called active from +8 up or from −8 down unless noted.
Assay [7] can be described thus: growth of efflux-deficient E. coli DRC39 – strain DRC39, OD650, 24 h, E. coli filamentation inducers, primary screen (AID 1178).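 Note: growth measured as culture turbidity by optical density at 650 nm.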 The conditions noted are these: E. coli DRC39 acrAB; higher = more signal, called active from +8 up or from −8 down unless noted.
Assay [8] can be described thus: growth of efflux-deficient E. coli DRC39 – strain DRC39, OD650, 48 h, E. coli filamentation inducers, primary screen (AID 1179).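 Note: screen aims at cell division blockers that make cells filament.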 The conditions noted are these: E. coli DRC39 delta-acrAB growth, higher = more signal, called active from +8 up or from −8 down unless noted.
Assay [9] is described as follows: viability profiling in RPMI8226 myeloma cells – cell-based, resazurin fluorescence, basal, 24 h, PK04 Diversity Set, profiling panel (AID 1180).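 Note: RPMI8826 multiple myeloma cell line at 5000 cells per well.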 The conditions noted are these: higher = more signal; RPMI8226 viability, resazurin fluorescence, 24 h unless noted.
Assay [10] addresses E3 ubiquitin-protein ligase XIAP (Homo sapiens) (UniProt P98170). The experiment in a line: small molecules binding XIAP protein – biophysical, small-molecule microarray, fluorescence 635 nm, primary screen (AID 1181).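 Note: score merges 667 nm emission and signal to noise over triplicate slides.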 The conditions noted are these: higher = more signal.
Assay [11] concerns XIP peptide (Xip251-270) binding. The assay is described as follows: XIP fragment 251-270 binding compounds – biochemical, small-molecule microarray, fluorescence 635/667 nm, 0.1 µg/mL protein, primary screen (AID 1182). The conditions noted are these: fluorescent protein binding, 635 nm; higher = more signal, called active from +8 up or from −8 down unless noted.
The subject of assay [12] is XIP peptide (Xip251-270). The assay is described as follows: compounds binding XIP fragment 251-270 – biochemical, small-molecule microarray, fluorescence 635/667 nm, 0.5 µg/mL protein, primary screen (AID 1183). The conditions noted are these: fluorescence 635 nm, higher = more signal.
Assay [13] in a line: blood-stage malaria parasite viability loss – strain 3D7, DAPI fluorescence, 100 nL, primary screen (AID 1184).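 Note: parasites grown inside human red blood cells in medium with human serum.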 The conditions noted are these: P. falciparum 3D7 growth, 3 d, higher = more signal.
Assay [14] concerns the target Homeobox protein Hox-A13 (Mus musculus) (UniProt Q62424). The assay is described as follows: disruptors of Hoxa13 oligonucleotide interaction – biochemical, fluorescence polarization, labeled oligonucleotide, primary screen (AID 1185). The conditions noted are these: Hoxa13:DNA binding, 15 min; higher = more signal, called active from +8 up or from −8 down unless noted. In general terms: In fluorescence polarisation assays a small probe gives low polarisation when free and higher when bound to something large.

Assay [15] is described as follows: blockers of DNA damage checkpoint Chk1 activation – imaging, HeLa, hydroxyurea, phospho-Chk1 antibody, percent positive cells, primary screen (AID 1186). The conditions noted are these: hydroxyurea-induced phospho-Chk1 immunofluorescence imaging, higher = more signal.
Assay [16] is described as follows: blockers of DNA damage checkpoint Chk1 activation – imaging, HeLa, hydroxyurea, phospho-Chk1 nuclear intensity, primary screen (AID 1187). The conditions noted are these: hydroxyurea-induced phospho-Chk1 immunofluorescence imaging, higher = more signal.

Sequence of Dihydroorotate dehydrogenase (quinone), mitochondrial (Plasmodium falciparum (isolate 3D7)) (Q08210 whole entry, looked up): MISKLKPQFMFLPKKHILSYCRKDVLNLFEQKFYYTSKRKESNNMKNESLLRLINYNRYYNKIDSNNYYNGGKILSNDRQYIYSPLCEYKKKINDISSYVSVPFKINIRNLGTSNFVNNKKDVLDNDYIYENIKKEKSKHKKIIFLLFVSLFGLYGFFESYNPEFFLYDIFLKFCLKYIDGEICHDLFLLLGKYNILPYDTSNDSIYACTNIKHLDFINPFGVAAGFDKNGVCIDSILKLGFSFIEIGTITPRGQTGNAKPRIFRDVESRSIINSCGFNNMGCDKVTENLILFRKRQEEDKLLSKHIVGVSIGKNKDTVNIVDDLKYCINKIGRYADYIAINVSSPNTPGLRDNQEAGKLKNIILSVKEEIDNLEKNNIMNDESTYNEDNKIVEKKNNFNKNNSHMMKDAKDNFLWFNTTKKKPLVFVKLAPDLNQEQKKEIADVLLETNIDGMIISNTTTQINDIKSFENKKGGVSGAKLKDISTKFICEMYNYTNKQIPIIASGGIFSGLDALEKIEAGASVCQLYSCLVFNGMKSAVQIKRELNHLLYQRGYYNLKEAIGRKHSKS
Sequence of Homeobox protein Hox-A13 (Mus musculus) (Q62424 whole entry, looked up): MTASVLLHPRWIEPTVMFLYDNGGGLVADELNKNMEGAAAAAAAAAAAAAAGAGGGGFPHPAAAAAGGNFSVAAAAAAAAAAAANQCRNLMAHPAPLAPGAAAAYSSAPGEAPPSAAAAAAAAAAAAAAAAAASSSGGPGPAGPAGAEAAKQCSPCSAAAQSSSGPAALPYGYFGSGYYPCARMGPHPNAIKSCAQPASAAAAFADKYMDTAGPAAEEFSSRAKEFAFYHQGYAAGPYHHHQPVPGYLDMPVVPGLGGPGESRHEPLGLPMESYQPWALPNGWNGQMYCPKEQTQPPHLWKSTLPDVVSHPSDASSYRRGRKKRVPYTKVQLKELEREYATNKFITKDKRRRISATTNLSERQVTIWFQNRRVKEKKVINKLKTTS
Sequence of E3 ubiquitin-protein ligase XIAP (Homo sapiens) (P98170 whole entry, looked up, the tested form may be a part): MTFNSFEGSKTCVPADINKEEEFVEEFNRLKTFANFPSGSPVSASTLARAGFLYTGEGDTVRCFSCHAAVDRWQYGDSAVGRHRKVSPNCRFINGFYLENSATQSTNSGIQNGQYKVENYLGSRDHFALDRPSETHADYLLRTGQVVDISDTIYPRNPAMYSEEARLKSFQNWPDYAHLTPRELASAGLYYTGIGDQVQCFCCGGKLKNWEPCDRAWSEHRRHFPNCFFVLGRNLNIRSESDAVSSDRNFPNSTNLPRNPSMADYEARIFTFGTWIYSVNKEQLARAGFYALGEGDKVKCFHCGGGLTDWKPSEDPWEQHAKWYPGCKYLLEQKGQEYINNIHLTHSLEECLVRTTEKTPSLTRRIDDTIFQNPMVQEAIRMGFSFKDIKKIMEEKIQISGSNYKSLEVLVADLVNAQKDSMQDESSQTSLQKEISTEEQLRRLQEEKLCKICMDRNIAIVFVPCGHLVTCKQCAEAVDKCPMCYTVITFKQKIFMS

`C=C(CC1(C(C)NP(=O)(c2ccccc2)c2ccccc2)CC1)c1ccccc1` (stereo unspecified): the z-score in assay [1] is 0.901; in assay [2], -16.1 (active); in assay [3] it was 0.794 (inactive); in assay [5], 1.38 (inactive); in assay [6] it was -16 (active); in [7] it was -0.628 (inactive). Besides, the z-score in [8] is -0.645 (inactive); in [9], 2; in [13], -1.1; in [14] it was -5.49 (inactive); in assay [15], 0.137 (inactive); in [16], 0.321 (inactive). Moreover, the composite z-score in [4] was -0.626 (inactive); in [10] it was 0.525; in assay [11] it was -0.131 (inactive); in assay [12] it was 0.858.
With `COC(=O)[C@@]1(Cc2ccccc2)[C@H]2c3cc(C(=O)N(C)C)[nH]c3C[C@H]2CN1C(=O)c1ccccc1`, the z-score in [1] is -0.154; in assay [2] it was 0.887 (inactive); in [3], -0.693 (inactive); in [5], 0.0944 (inactive); in assay [6], 0.439 (inactive); in assay [7], -0.513 (inactive). Moreover, the z-score in [8] was 0.0889 (inactive); in [9], -0.57; in assay [13], 0.747; in assay [14] it was -3.47 (inactive); in assay [15], -0.493 (inactive); in [16], -0.73 (inactive). Further, the composite z-score in assay [4] was -0.434 (inactive); in assay [10], 0.215; in assay [11], 0.665 (inactive); in assay [12] it was -0.456.
On to `CN1CCC(c2ccc(CO)cc2)=CC1C1CC1` (stereo unspecified), for which the z-score was -0.777 in assay [1]; 0.574 (inactive) in [2]; -0.55 (inactive) in [3]; -0.247 (inactive) in assay [5]; -0.123 (inactive) in assay [6]; 0.501 (inactive) in assay [7]. Further, the z-score in [8] is 0.389 (inactive); in [9], -0.869; in assay [13] it was -0.0622; in [14], -1.39 (inactive); in [15], 0.738 (inactive); in [16] it was 0.657 (inactive). Moreover, the composite z-score in assay [4] is -0.54 (inactive); in assay [10], 0.284; in assay [11] it was -0.809 (inactive); in assay [12], 0.005.
As for `C[C@@H]1OC=C2[C@@H](O)[C@H]3O[C@H]3C(=O)[C@]23[C@H]1[C@H]1C2=C([C@@H](O)[C@H]4O[C@H]4C2=O)[C@@H]3O[C@@H]1C`, the z-score in assay [1] is 0.216; in assay [2], 0.243 (inactive); in assay [3], 0.103 (inactive); in assay [5], 0.0251 (inactive); in assay [6], -0.541 (inactive); in assay [7] it was -0.03 (inactive). The z-score is -0.0416 (inactive) in assay [8], 0.864 in [9], 0.487 in assay [13] and -0.299 (inactive) in assay [14]. Further, the composite z-score was -0.0198 (inactive) in assay [4], -0.135 in assay [10], -0.496 (inactive) in assay [11] and -0.465 in assay [12].
As for `CCCC=C(CCC)[C@@H](NP(=O)(c1ccccc1)c1ccccc1)c1ccccc1`, the z-score in assay [1] is 2.47; in assay [2], 1.4 (inactive); in assay [3] it was 1.16 (inactive); in assay [5], 0.0944 (inactive); in assay [6], -0.903 (inactive); in assay [7] it was -0.486 (inactive). The z-score in [8] was -0.236 (inactive); in assay [9], 1.3; in assay [13], -0.81; in [14], -1.64 (inactive); in assay [15], 0.17 (inactive); in assay [16] it was 0.404 (inactive). The composite z-score in assay [4] is 0.0585 (inactive); in assay [10], 0.0205; in assay [11], 0.147 (inactive); in assay [12], 0.158.
Take `COC(=O)[C@H]1[C@H](c2ccccc2)C(=O)[C@]2(O)c3ccccc3O[C@@]12c1ccccc1`: the z-score is -0.514 in [1]; -2.2 (inactive) in assay [2]; -0.417 (inactive) in [3]; 0.711 (inactive) in assay [5]; -1.43 (inactive) in [6]; 0.401 (inactive) in assay [7]. Besides, the z-score in [8] was -1.04 (inactive); in assay [9], -0.865; in assay [13] it was 0.332; in assay [14] it was -0.116 (inactive). Besides, the composite z-score in [4] is -1.36 (inactive); in assay [10] it was 0.17; in [11] it was -0.013 (inactive); in assay [12], 0.364.
As for `C=C(CC1(CNP(=O)(c2ccccc2)c2ccccc2)CC1)c1ccccc1`, the z-score is -0.101 in assay [1]; 0.736 (inactive) in assay [2]; -0.342 (inactive) in assay [3]; 0.0944 (inactive) in [5]; 0.389 (inactive) in [6]; -0.174 (inactive) in assay [7]. Also, the z-score in [8] is 0.249 (inactive); in assay [9], -0.34; in assay [13] it was -0.176; in [14] it was -2.28 (inactive); in assay [15], -0.462 (inactive); in assay [16] it was -0.427 (inactive). The composite z-score in assay [4] was 0.271 (inactive); in [10], -0.177; in [11], 1.26 (inactive); in assay [12] it was 0.651.
In the case of `C[C@@H]1Cc2c(cnc3c2CN(C)CC3)CO1`, the z-score in assay [1] was 0.507; in [2], -0.583 (inactive); in [3], 0.335 (inactive); in assay [5], 0.0008 (inactive); in [6], -0.498 (inactive); in assay [7], -0.151 (inactive). The z-score is 0.0072 (inactive) in assay [8], 0.992 in assay [9], -0.0396 in assay [13] and -2.8 (inactive) in [14]. Further, the composite z-score in assay [4] was -0.7 (inactive); in assay [10], 0.276; in assay [11], -0.422 (inactive); in [12], 0.188.
`CN1CCc2nc(CO)c(CO)cc2C1`: the z-score in [1] was 0.328; in assay [2] it was 1.31 (inactive); in [3], 0.692 (inactive); in assay [5], -0.188 (inactive); in assay [6], 1.18 (inactive); in [7], 0.0008 (inactive). Also, the z-score in assay [8] was -0.019 (inactive); in [9], 1.42; in [13], -0.221; in assay [14], -0.184 (inactive). The composite z-score was 0.693 (inactive) in [4], -0.144 in assay [10], -0.102 (inactive) in assay [11] and -0.446 in assay [12].
